Activity calls are given as the source filed them.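 How the source made its calls: active means compounds giving at least 50% inhibition in the cell-based MKP-3 phosphatase rescue imaging test; inactive means the rest.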

Tested on in the first assay: not listed separately
Nature of the assay: Primary imaging screen for DUSP6 inhibitors that restore phospho-Erk in transfected HeLa cells, chemical complementation (AID 609).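 On inhibition: phospho-Erk level distribution per well compared with pooled transfected vehicle control wells.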 Conditions: HeLa MKP-3 transfected, phospho-Erk imaging KS statistic; measured here: nuclear pErk red intensity z-score; at 10 µM; stronger effect = higher value; cells stimulated with TPA for 15 min.
`CC[N+](C)(C)Cc1ccccc1Br` showed a z-score of 0.336.
As for `O=C1C(CCS(=O)c2ccccc2)C(=O)N(c2ccccc2)N1c1ccccc1` (configuration not stated), the z-score is -1.11.
Same read-out and setting: for `Cc1ccc(N2C(=O)C3ON(c4ccccc4)C(c4ccncc4)C3C2=O)c(C)c1` (configuration not stated) the value was -0.00414; for `N#Cc1nc(-c2ccccc2Cl)oc1N1CCCCC1`, -0.968; for `CC1=CC(c2ccccc2)n2nc(N3C(=O)C4CC=CCC4C3=O)nc2N1` (configuration not stated), -0.0463.
On to `CCN(CC)CCn1c(O)c(N=O)c2ccccc21`, for which the z-score turned out to be 0.221.
In turn, `Cc1ccc2nc(NCc3ccccc3)[nH]c2c1` returned a z-score of 0.83.
Same read-out and setting: for `COc1cccc(-c2nc(NC(C)(C)C)c3ccccc3n2)c1O` the value was 0.927; for `O=C1C2ON(c3ccccc3)C(c3ccncc3)C2C(=O)N1c1ccc(Br)cc1` (configuration not stated), -0.44; for `CCC(=O)O[C@@H]1CC(=O)O[C@H](C)CC=CC=C[C@@H](O)[C@H](C)C[C@H](CC=O)[C@H](O[C@H]2O[C@H](C)[C@@H](O[C@H]3C[C@@](C)(O)[C@@H](OC(=O)CC)[C@H](C)O3)[C@H](N(C)C)[C@H]2O)[C@H]1OC`, -1.92.
The molecule `O=C1CC(N(O)C2CC(=O)N(Cc3ccccc3)C2=O)C(=O)N1Cc1ccccc1` (configuration not stated) registered a z-score of -0.253.
Turning to `CC1(C)CC(NC(=O)C23CCC(C)(/C(=N/O)C2)C3(C)C)CC(C)(C)N1` (configuration not stated), the z-score is 1.59.
As to `O=c1[nH]c(-c2ccccn2)nc2ccccc12`, the z-score is -1.25.
The same measure, in the same setting: for `Cc1nnc(SCC2=C(C(=O)O)N3C(=O)[C@@H](NC(=O)Cn4cnnn4)[C@H]3SC2)s1` the value was 1.89; for `O=C(O)c1cc(=O)c2c(OCC(O)COc3cccc4oc(C(=O)O)cc(=O)c34)cccc2o1`, -0.69.
The molecule `c1ccc(-c2nc(NCC3CCCO3)c3ccccc3n2)nc1` (configuration not stated) came in with a z-score of -0.309.
On the same count and under the same terms, for `CC[C@H]1OC(=O)C[C@@H](O)[C@H](C)[C@@H](O[C@@H]2O[C@H](C)C[C@H](N(C)C)[C@H]2O)[C@@H](CC=O)C[C@@H](C)C(=O)C=C[C@]2(C)O[C@H]2[C@@H]1C` the value was -0.416; for `CC(C)NCC(O)COc1cccc2[nH]ccc12` (configuration not stated), 0.346.
In turn, `Cc1ccc2cc(CN(C(=O)c3ccco3)c3ccccc3C)c(=O)[nH]c2c1` registered a z-score of -0.15.
The molecule `CN1CCN(Cc2c(O)ccc3c(-c4ccccc4)cc(=O)oc23)CC1` gave a z-score of 0.493.
`Cc1cc(N2C(=O)C(=O)/C(=C(/O)c3ccccc3)C2c2cccc(Br)c2)no1` (configuration not stated) yielded a z-score of 0.565.
The same measure, in the same setting: the figure for `COc1ccc(C(=O)Nc2nc(N)n(-c3ccccc3)n2)cc1OC` is 0.0402; for `Cc1ccc(N2C(=O)C3ON(c4ccccc4)C(c4ccncc4)C3C2=O)cc1` (configuration not stated) it is 0.0354.

The target of a further assay is Dual specificity protein phosphatase 6 (Homo sapiens) (UniProt Q16828). Described as above. To be noted: HeLa MKP-3 transfected, phospho-Erk imaging KS statistic; at 10 µM; stronger effect = higher value; cells stimulated with TPA for 15 min.
Sequence of Dual specificity protein phosphatase 6 (Homo sapiens) (Q16828 whole entry, looked up): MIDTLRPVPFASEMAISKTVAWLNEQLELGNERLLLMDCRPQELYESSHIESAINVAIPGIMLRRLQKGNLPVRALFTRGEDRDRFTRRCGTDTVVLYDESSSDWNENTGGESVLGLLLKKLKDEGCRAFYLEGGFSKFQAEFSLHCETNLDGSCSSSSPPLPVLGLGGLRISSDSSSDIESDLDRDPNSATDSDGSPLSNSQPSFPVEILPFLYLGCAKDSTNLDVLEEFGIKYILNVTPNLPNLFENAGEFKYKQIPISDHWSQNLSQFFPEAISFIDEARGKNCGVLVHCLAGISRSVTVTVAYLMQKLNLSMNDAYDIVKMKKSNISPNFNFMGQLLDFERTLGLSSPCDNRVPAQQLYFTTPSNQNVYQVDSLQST
For orientation: inhibition means the drop in the measured response relative to a control, in per cent. On to `Cc1cccc(C)c1N1C(=O)C2ON(c3ccccc3)C(c3ccncc3)C2C1=O` (configuration not stated), for which the inhibition was -1.75% (inactive).
`COc1ccc(C2C=C(c3ccc(Cl)cc3)Nc3nc(NC(C)=O)nn32)cc1` (configuration not stated): the inhibition was -8.76% (inactive).
`CC(C)Cc1ccc(C(C)C(=O)O)cc1` (configuration not stated): the inhibition is -0.828% (inactive).
The same measure, in the same setting: the figure for `COCCCNc1nc(-c2ccncc2)nc2ccccc12` is 18.2% (inactive); for `CCCOC(=O)C1[C@H]2C(=O)N(Cc3ccco3)C[C@]23C=C[C@H]1O3` (some centres not stated) it is -7.01% (inactive).
For `COc1ccc(CNC(=O)[C@H](C)NC(=O)C2CCN(S(=O)(=O)c3ccc(C)cc3)CC2)cc1`, the inhibition was -3.5% (inactive).
In the case of `N#C/C(=N\O)c1nc(-c2ccccc2)cs1`, the inhibition was 1.75% (inactive).
`Oc1ccc(Br)cc1-c1cc(-c2ccccc2F)[nH]n1`: the inhibition is -5.26% (inactive).
For `COc1ccc(/C(O)=C2/C(=O)C(=O)N(CCN3CCOCC3)C2c2ccccn2)cc1OC` (configuration not stated), the inhibition was 15.8% (inactive).
In the case of `CCOc1ccc(/C(O)=C2/C(=O)C(=O)N(c3nc(C)c(C)s3)C2c2ccco2)cc1` (configuration not stated), the inhibition is -10.5% (inactive).
Turning to `O=C1C2ON(c3ccccc3)C(c3ccncc3)C2C(=O)N1c1ccccc1` (configuration not stated), the inhibition was -14% (inactive).
Consider `CCOC(=O)N1CCN(/C=C(\C#N)c2nc3ccccc3s2)CC1`, for which the inhibition is 7.01% (inactive).
On to `CCOc1ccc(C2C(C(=O)c3ccc(C)o3)=C(O)C(=O)N2CCN2CCOCC2)cc1OC` (configuration not stated), for which the inhibition is -12.3% (inactive).
Take `CC(C)(C)c1ccc(C(O)CCCN2CCC(C(O)(c3ccccc3)c3ccccc3)CC2)cc1` (configuration not stated): the inhibition is 21.2% (inactive).
In the case of `O=C(O)CCCCCN1C(=O)CCC1=O`, the inhibition is 5.26% (inactive).
In the case of `CC(=O)O[C@H]1C(=O)[C@]2(C)[C@H]([C@H](OC(=O)c3ccccc3)[C@]3(O)C[C@H](OC(=O)[C@H](O)[C@@H](NC(=O)c4ccccc4)c4ccccc4)C(C)=C1C3(C)C)[C@]1(OC(C)=O)CO[C@@H]1C[C@@H]2O`, the inhibition was -2.46% (inactive).
For `CC[N+](C)(C)Cc1ccccc1Br`, the inhibition was 11.3% (inactive).
On the same count and under the same terms, for `O=C1C(CCS(=O)c2ccccc2)C(=O)N(c2ccccc2)N1c1ccccc1` (configuration not stated) the value was 12.4% (inactive).
Still for that read-out and setting: for `Cc1ccc(N2C(=O)C3ON(c4ccccc4)C(c4ccncc4)C3C2=O)c(C)c1` (configuration not stated) the value was -12.3% (inactive).
For `N#Cc1nc(-c2ccccc2Cl)oc1N1CCCCC1`, the inhibition was 20.2% (inactive).
For `CC1=CC(c2ccccc2)n2nc(N3C(=O)C4CC=CCC4C3=O)nc2N1` (configuration not stated), the inhibition is -5.26% (inactive).
For the molecule `CCN(CC)CCn1c(O)c(N=O)c2ccccc21`, the inhibition was 21% (inactive).
Regarding `Cc1ccc2nc(NCc3ccccc3)[nH]c2c1`, the inhibition is -14% (inactive).
With `COc1cccc(-c2nc(NC(C)(C)C)c3ccccc3n2)c1O`, the inhibition is -1.75% (inactive).
Still for that read-out and setting: for `O=C1C2ON(c3ccccc3)C(c3ccncc3)C2C(=O)N1c1ccc(Br)cc1` (configuration not stated) the value was 12.3% (inactive).
For the molecule `CCC(=O)O[C@@H]1CC(=O)O[C@H](C)CC=CC=C[C@@H](O)[C@H](C)C[C@H](CC=O)[C@H](O[C@H]2O[C@H](C)[C@@H](O[C@H]3C[C@@](C)(O)[C@@H](OC(=O)CC)[C@H](C)O3)[C@H](N(C)C)[C@H]2O)[C@H]1OC`, the inhibition is 11.3% (inactive).
Still for that read-out and setting: the figure for `O=C1CC(N(O)C2CC(=O)N(Cc3ccccc3)C2=O)C(=O)N1Cc1ccccc1` (configuration not stated) is 3.5% (inactive).
Regarding `CC1(C)CC(NC(=O)C23CCC(C)(/C(=N/O)C2)C3(C)C)CC(C)(C)N1` (configuration not stated), the inhibition was -14% (inactive).
Regarding `O=c1[nH]c(-c2ccccn2)nc2ccccc12`, the inhibition is 1.48% (inactive).
The same measure, in the same setting: for `Cc1nnc(SCC2=C(C(=O)O)N3C(=O)[C@@H](NC(=O)Cn4cnnn4)[C@H]3SC2)s1` the value was -6.41% (inactive).
Turning to `O=C(O)c1cc(=O)c2c(OCC(O)COc3cccc4oc(C(=O)O)cc(=O)c34)cccc2o1`, the inhibition was 5.42% (inactive).
Turning to `c1ccc(-c2nc(NCC3CCCO3)c3ccccc3n2)nc1` (configuration not stated), the inhibition was -1.75% (inactive).
For the molecule `CC[C@H]1OC(=O)C[C@@H](O)[C@H](C)[C@@H](O[C@@H]2O[C@H](C)C[C@H](N(C)C)[C@H]2O)[C@@H](CC=O)C[C@@H](C)C(=O)C=C[C@]2(C)O[C@H]2[C@@H]1C`, the inhibition is 7.39% (inactive).
`CC(C)NCC(O)COc1cccc2[nH]ccc12` (configuration not stated): the inhibition is 3.45% (inactive).
`Cc1ccc2cc(CN(C(=O)c3ccco3)c3ccccc3C)c(=O)[nH]c2c1`: the inhibition is 17.5% (inactive).
As for `CN1CCN(Cc2c(O)ccc3c(-c4ccccc4)cc(=O)oc23)CC1`, the inhibition is 1.48% (inactive).
Take `Cc1cc(N2C(=O)C(=O)/C(=C(/O)c3ccccc3)C2c2cccc(Br)c2)no1` (configuration not stated): the inhibition is 1.6e-07% (inactive).
For `COc1ccc(C(=O)Nc2nc(N)n(-c3ccccc3)n2)cc1OC`, the inhibition is -1.75% (inactive).
Take `Cc1ccc(N2C(=O)C3ON(c4ccccc4)C(c4ccncc4)C3C2=O)cc1` (configuration not stated): the inhibition is -8.76% (inactive).

These data come from PubChem BioAssay.
